# Bioassay records from PubChem.
# uPA generation – cell surface uPA generation inhibition; cell surface uPA generation assay, qHTS; Potency, µM (top dose mostly 38.3 µM), without a hit: at the highest dose activity change, negative = inhibition, usual class: inhibitors; 330,000 tested, 0.31% active; active = well fitted inhibition curve with a large enough effect; inconclusive = small, poorly fitted or top-dose-only effect; inactive = no such curve, though single readings can be large or run the other way; tested in mouse RAW 264.7 cells; note: % is set by controls: 0 for no effect and ±100 for the full control effect; nearly all actives have a fitted effect of over 55% in size
# ELG1 genotox – genotoxicity induction in ELG1-luciferase HEK293T cells; Potency, µM (highest dose often 46 µM), without a hit: top-dose activity change, positive = activation, hits mostly activators; HEK293T ELG1-luciferase reporter, luminescence, 16 h; AID 504466; 330,000 tested, 1.3% active; note: % of control where 0% means no effect; nearly all actives have a fitted effect of over 60% in size
#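 Genotoxic stress is detected as increased luminescence from luciferase-tagged ELG1 in HEK293T cells, measured with ONE-Glo after a 16 hr treatment at 37 °C.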
# NPC1 prom act – activates the NPC1 promoter. Huh7 NPC1 promoter luciferase reporter, 24 h. Potency, µM (top dose mostly 9.22 µM), inactives show top-dose activation, most hits filed as activators. 320,000 tested, 2.4% active; note: % of control where 0% means no effect; nearly all actives have a fitted effect of over 60% in size
#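 Luciferase expression driven by the NPC1 promoter was measured in stably transfected Huh7 cells after a 24 h compound incubation, using a luciferase reagent and a luminescence read.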
# FLuc modulator – firefly luciferase modulation, counter-screen for miR-21 project; P08659; 360,000 tested, 6.9% active; Potency, µM (highest dose often 57.5 µM), for inactives: top-dose activity change, negative = inhibition, actives largely listed as inhibitors; AID 588342; purified FLuc, Km substrates, luminescence inhibition;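 note: plate controls were vehicle for no effect and reference inhibitor for full effect; nearly all actives have a fitted effect of over 55% in size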
# Target sequence (P08659 whole entry, looked up): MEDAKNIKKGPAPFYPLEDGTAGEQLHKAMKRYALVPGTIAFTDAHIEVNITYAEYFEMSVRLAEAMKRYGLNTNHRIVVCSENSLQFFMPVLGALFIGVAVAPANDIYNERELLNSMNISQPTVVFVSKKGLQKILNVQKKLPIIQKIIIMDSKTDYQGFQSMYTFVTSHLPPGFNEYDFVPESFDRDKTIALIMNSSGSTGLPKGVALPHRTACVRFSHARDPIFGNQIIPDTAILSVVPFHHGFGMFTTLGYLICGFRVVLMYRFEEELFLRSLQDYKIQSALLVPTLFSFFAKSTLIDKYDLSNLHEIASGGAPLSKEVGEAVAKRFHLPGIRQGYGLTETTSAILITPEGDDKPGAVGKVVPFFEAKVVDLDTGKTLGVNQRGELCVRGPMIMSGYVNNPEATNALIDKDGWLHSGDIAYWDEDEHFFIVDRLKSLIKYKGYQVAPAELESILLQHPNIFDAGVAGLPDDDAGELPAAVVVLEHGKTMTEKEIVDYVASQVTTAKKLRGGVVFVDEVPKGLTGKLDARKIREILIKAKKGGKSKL
#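 Purified P. pyralis luciferase (10nM final) with 10uM D-luciferin and 10uM ATP (Km levels) in 50mM Tris acetate pH 7.5, 10mM Mg acetate, 0.01% Tween-20, 0.05% BSA; qHTS 6-point titration, ~60 µM downward; luminescence read.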
# Rab9 promoter act – Rab9 promoter activation | Potency, µM (top dose mostly 9.22 µM), inactives show top-dose activation, negative = inhibition, most hits filed as activators | 320,000 tested, 2.8% active | Huh7 Rab9 promoter-luciferase reporter, luminescence, 24 h; note: % of control where 0% means no effect; nearly all actives have a fitted effect of over 60% in size
#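 Huh7 reporter line, Rab9 promoter upstream of luciferase. Compound exposure 24 h at 37 °C in reduced-serum medium with 10% FBS. Read-out: luminescence.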
# SMN2 splice enh – increases expression of the SMN2 splice variant | 210,000 tested, 2.8% active | Potency, µM (doses to about 46.1 µM), without a hit: at the highest dose activity change, positive = activation, usual class: activators | HEK293 SMN2-luciferase splicing reporter, luminescence, 30-36 h; note: % of control where 0% means no effect; nearly all actives have a fitted effect of over 55% in size
#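 HEK293 cells carry an SMN2 minigene-luciferase reporter in which exon 7 inclusion puts luciferase in frame. Cells were seeded at 2000 cells/well, attached for 10-12 hours, then exposed to compounds for 30-36 hours at 37C before ONE-Glo luminescence.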
# An asterisk follows results filed as active; ? = inconclusive; · = no result given; [ ] = remark or other dose. An excerpt weighted towards active compounds, which were near 7.3% of everything screened. Unless noted, calls come from the whole dose curve; as a rule, active = well fitted curve in the direction sought with a large enough effect; inconclusive = small, poorly fitted or top-dose-only effect, or another doubt; inactive = no such curve, though single readings can be large; an effect the other way counts as inactive or inconclusive. Potency is the fitted concentration of half-maximal effect.
SMILES,uPA generation,ELG1 genotox,NPC1 prom act,FLuc modulator,Rab9 promoter act,SMN2 splice enh
O=C(Nc1ccc(N2CCOCC2)c(F)c1)c1cccs1,-17%,6.5µM*,0.5µM*,4.3µM*,0.4µM*,·
CCOC(=O)C1=C(C)NC(C)=C(C(=O)OCC)C1c1ccc(O)cc1,-11%,14%,0%,3%,12%,13µM*
COc1ccc(-c2onc(C)c2C)cc1S(=O)(=O)N(C)Cc1ccccc1,·,·,·,-17%,·,·
O=C(Nc1ccccc1)C1=C[C@@H](C2CC2)C[C@@H](OCCCCO)O1,-17%,?,0%,17µM*,1%,·
COCCNC(=O)CCn1c(=O)c2cc(OC)c(OC)cc2n(CC(=O)Nc2ccc(Cl)cc2F)c1=O,·,·,·,-4%,·,-4%
c1coc(CNc2nc(-c3cccs3)cs2)c1,3%,6%,?,24µM*,?,?
COCC(C)n1c(C)cc(C(=O)CSc2nc3ccccc3c(=O)[nH]2)c1C (stereo not drawn),·,-7%,13%,?,21%,-42%
C/C(=N\NC(=O)CNc1ccc(F)cc1)c1cc2ccccc2o1,2%,-6%,1%,?,3%,-29%
Fc1ccc(C2=CC(c3cccs3)n3nnnc3N2)cc1 (stereo not drawn),-1%,5%,-2%,-1%,8%,·
FC(F)Oc1ccccc1/C=N/n1cnc2ccccc21,-2%,11%,1%,24µM*,25%,?
Cc1cc(C(=O)CN2CCC(C)CC2)c(C)n1-c1ccc(F)cc1,4%,?,?,9.5µM*,1.4µM*,13µM*
Cc1[nH]c2ccc(C(=O)N3CCCC3)cc2c1C,0%,10%,1%,-3%,4%,·
Cc1cc(C(=O)NCc2ccccc2Cl)c2c(C)nn(-c3ccccc3)c2n1,·,·,·,-6%,·,·
O=C1N/C(=N/N=C/c2ccc(O)cc2)SC1Cc1ccccc1 (stereo not drawn),2%,14%,2%,2.4µM*,1%,·
O=C(N/N=C/c1ccc2c(c1)OCO2)c1ccc2ccccc2n1,-4%,?,2%,3µM*,15%,1%
O=CNc1ncn[nH]1,·,·,·,·,·,-5%[9.22 µM]
O=C(Nc1cccc(-c2nc3ccccc3[nH]2)c1)c1ccco1,-3%,-9%,13%,15µM*,0%,5%
CCOc1ccc2oc(C(=O)NNC(=O)c3csc(N4CCOCC4)n3)c(C)c2c1,-4%,-5%,-2%,?,2%,·
COc1ccc(-n2c(=O)c(C)nc3cnc(Oc4cccc(Cl)c4)nc32)cc1,·,·,·,·,·,-11%
O=C(Nc1ccccc1)N1CCC(c2ccccc2)C1 (stereo not drawn),-11%,?,1.6µM*,12µM*,1.8µM*,18µM*
Cc1cc(NC(=O)CSc2cn(CCNC(=O)c3ccc(F)cc3)c3ccccc23)no1,7%,0%,1%,17µM*,0%,-4%
O=C(Oc1ccccc1F)c1nc(SCc2ccccc2F)ncc1Cl,·,·,·,-16%,·,7%
O=[N+]([O-])c1ccccc1N=Nc1ccc(O)cc1,-24%,·,·,·,·,·
N/C(=N\OC(=O)CCCOc1ccc(Cl)cc1Cl)c1ccncc1,8%,0%,-5%,?,-5%,7%
Cc1nc(NC(=O)c2ccccc2)sc1-c1csc(NCc2ccccc2)n1,-7%,-4%,-3%,?,2%,1%
O=C(NNC1CC(=O)N(c2ccccc2)C1=O)c1ccco1 (stereo not drawn),3%,1%,-3%,-13%,-9%,-5%
CN(C)c1ccc(/C=N/NC(=O)c2cc(-c3ccc4c(c3)OCO4)n[nH]2)cc1,-13%,4%,?,12µM*,-6%,·
O=C(O/N=C1/CCCc2occc21)c1ccc(F)cc1,-2%,-1%,-5%,1.9µM*,2%,0%
COc1ccc(Cn2c(CCC(=O)NCc3ccc(Cl)cc3)nc3cccnc32)cc1,·,·,·,0%,·,12%
